PubChem BioAssay AID488969 (Vanderbilt High Throughput Screening Facility, 2010)
The full ranking holds about 110,000 compounds; the median of “z-score” is about -0.1, and the highest 2% start at about 2. Many of the other results were omitted from the sample, so the highest values are more common in it than they were. Activity calls are given as the source filed them.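 How the source made its calls: active means z-score in the third read window above 3 or below -3; inactive means the rest.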

biological target: Metabotropic glutamate receptor 8 (Rattus norvegicus) (UniProt P70579); test: mGluR8 Gi/Go-coupled signaling modulation – cell-based, rat, thallium flux, HTS, primary screen (AID 488969); details: HEK293 rat mGluR8, GIRK (G protein-gated inwardly rectifying potassium channel) thallium flux, FluoZin2; at 10 µM; stronger effect = higher value; submaximal glutamate (EC20) added with thallium
Sequence (P70579 whole entry, looked up): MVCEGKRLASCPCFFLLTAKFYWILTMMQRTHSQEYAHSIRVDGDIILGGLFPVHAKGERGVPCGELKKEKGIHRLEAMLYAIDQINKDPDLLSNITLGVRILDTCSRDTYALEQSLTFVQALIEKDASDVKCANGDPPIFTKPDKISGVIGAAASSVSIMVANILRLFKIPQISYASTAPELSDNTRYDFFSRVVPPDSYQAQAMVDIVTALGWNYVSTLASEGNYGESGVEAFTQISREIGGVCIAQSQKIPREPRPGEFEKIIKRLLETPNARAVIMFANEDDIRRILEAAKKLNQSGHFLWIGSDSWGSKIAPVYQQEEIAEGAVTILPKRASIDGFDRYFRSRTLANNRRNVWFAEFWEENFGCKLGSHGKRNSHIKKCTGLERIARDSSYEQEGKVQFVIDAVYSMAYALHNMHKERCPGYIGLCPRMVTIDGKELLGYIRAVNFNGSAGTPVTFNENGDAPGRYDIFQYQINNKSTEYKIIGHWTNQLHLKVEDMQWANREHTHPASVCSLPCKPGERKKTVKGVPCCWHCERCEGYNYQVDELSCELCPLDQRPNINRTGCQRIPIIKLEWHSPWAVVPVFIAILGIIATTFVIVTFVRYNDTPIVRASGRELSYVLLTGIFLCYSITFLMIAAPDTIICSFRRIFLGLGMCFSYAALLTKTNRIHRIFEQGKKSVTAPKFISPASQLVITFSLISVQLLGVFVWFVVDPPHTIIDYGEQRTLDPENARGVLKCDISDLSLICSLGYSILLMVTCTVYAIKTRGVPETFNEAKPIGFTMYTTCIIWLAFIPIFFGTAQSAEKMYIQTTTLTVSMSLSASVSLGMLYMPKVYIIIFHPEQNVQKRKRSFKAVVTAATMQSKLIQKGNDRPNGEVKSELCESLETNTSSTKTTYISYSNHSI

| Compound | z-score |
| --- | --- |
| Cc1ccc(NC(=O)N2CCC(C(N)=O)CC2)cc1 | 0.0373 |
| Cc1ccc(S(=O)(=O)NCC(C)NS(=O)(=O)c2ccc(C)cc2)cc1 (centres undefined) | 2.8 |
| CCOC(=O)c1c(NC(=S)Nc2ccc(F)cc2)sc2c1CCC2 | -0.154 |
| O=C(NCc1nnc(SCC(=O)N2CCCCCC2)o1)c1ccco1 | -0.474 |
| C=CCNC(=O)CC(=O)N/N=C/c1ccc(F)cc1 | -0.18 |
| Cc1cc(N=Cc2cc(Br)ccc2O)no1 | -1.2 |
| O=C1NCCCc2c1oc1ccc(O)cc21 | -0.602 |
| Cc1ccc(-c2nnc(-c3ccccc3)o2)cc1 | -0.254 |
| O=C(NNC(=O)c1sc2ccccc2c1Cl)Nc1ccc(Cl)cc1 | -0.0174 |
| CN1CCN(CC(=O)N2c3ccccc3C(C)(c3ccc(Cl)cc3)CC2(C)C)CC1 (centres undefined) | 3.21 (active) |
| O=C(CSc1nc2cc(Cl)ccc2s1)NC1CCCc2ccccc21 (centres undefined) | -0.115 |
| c1ccc(-c2cn3nc(-c4ccccc4)c(-c4ccccc4)nc3n2)cc1 | -1.03 |
| Cc1ccccc1NC(=O)C1C2CCCC1C2c1ccccc1 (centres undefined) | 0.216 |
| CCOc1ccccc1OCCCCCc1c(C)n[nH]c1C | 3.05 (active) |
| CCn1c(C)cc(/C=C2/SC(=S)NC2=O)c1C | 0.271 |
| CCN(CC)C(=O)c1cnn(-c2ccccc2)c1NC(=O)c1cccs1 | -0.27 |
| CC(C)OC(=O)c1ccc(N2C(=O)C3CC=CCC3C2=O)cc1 (centres undefined) | 0.0622 |
| COc1ccc(NC(=S)NC(NC(=O)/C=C/c2ccccc2)C(Cl)(Cl)Cl)cc1 (centres undefined) | 1.83 |
| Cn1c(=O)[nH]c(=O)c2c1nc(NCc1ccccc1)n2CCCc1ccccc1 | -0.132 |
| CCOCCOc1nc2c(c(=O)n(C)c(=O)n2C)n1CCc1ccccc1 | -0.18 |
| CCCCCCN1N=C(C)C(C(=O)c2ccc(Cl)cc2)C1=O (centres undefined) | 0.521 |
| Cc1cc(C)c2oc(C(=O)Nc3nnc(C(C)C)s3)cc(=O)c2c1 | -0.0364 |
| CN1CCN(C(=O)NC2CCCCC2)CC1 | -0.173 |

| Compound | z-score |
| --- | --- |
| S=C(NCc1ccco1)Nc1cc(Cl)c(Cl)cc1Cl | 0.256 |
| O=C(Nc1ccc(F)cc1)N1CCN(c2ccc3nnc(-c4ccc(F)cc4)n3n2)CC1 | -1.17 |
| COc1ccc2nc(SCC(=O)Nc3ccc4c(c3)CCC4)[nH]c2c1 | 0.226 |
| Fc1cccc(C2NN=C(c3ccccc3)S2)c1 (centres undefined) | 6.37 (active) |
| O=C(c1cc2cc(Br)ccc2oc1=O)N1CCCC1 | 0.0138 |
| COc1ccccc1NC(=S)NNC(=S)Nc1ccc(OC(F)F)cc1 | -0.345 |
| Cc1cc(C(=O)N2CCN(c3ccccc3)CC2)no1 | 0.106 |
| CCn1cc(C(=O)N2CCN(Cc3ccc4c(c3)OCO4)CC2)c(=O)c2ccc(C)nc21 | -0.451 |
| COc1ccc(NS(=O)(=O)c2cc(S(C)(=O)=O)ccc2C)cc1 | -0.235 |
| CCn1c(=S)[nH]c2cc(C(=O)OC)ccc2c1=O | 7.77 (active) |
| Cc1nc2ccc(NS(=O)(=O)c3ccc4c(c3)OCCO4)cc2s1 | 3.48 (active) |
| CC(=O)Nc1ccc(S(=O)(=O)N(C)CC(=O)OCC(=O)Nc2cccnc2Cl)cc1 | -0.172 |
| Cc1ccc(-c2cc3cccc[n+]3cc2-c2ccc(C)cc2)cc1 | -0.0109 |
| CC1(C)Cc2c(ccc3ccccc23)C(NNC(=O)c2cccnc2)=N1 | 0.408 |
| CC(NC(=O)NC1CCCCC1)C(c1cccs1)N1CCN(Cc2ccccc2)CC1 (centres undefined) | -1.18 |
| Oc1ccc(/C=N/NC(=S)NCc2ccco2)cc1 | 0.806 |
| Cc1cc(C(=O)NC(C)c2ccncc2)cs1 (centres undefined) | 2.05 |
| Cc1csc(N(C(=O)c2cccc(S(=O)(=O)N(C)C)c2)c2ccccc2)n1 | 2.2 |
| CCCCC(=O)Nc1ccc(C(=O)NNC(=O)c2cccs2)cc1 | -0.305 |
| CC1CC(C)CN(CCCNC(=O)CCNC(=O)Cn2ccc3ccccc3c2=O)C1 (centres undefined) | -1.48 |
| CCOC(=O)c1[nH]cnc1C(=O)NC1CCCCC1 | -0.225 |
| CCn1c(NCc2ccco2)nc2c1c(=O)n(C)c(=O)n2C | 0.397 |
| COc1ccc(C(=O)Nc2c(C)ccc3nsnc23)cc1[N+](=O)[O-] | 0.723 |

| Compound | z-score |
| --- | --- |
| CCOc1ccc(-c2cn3ccccc3n2)cc1[N+](=O)[O-] | 0.461 |
| CCOC(=O)c1sc2nc(CC(=O)OC)nc(NCc3ccco3)c2c1C | -0.245 |
| Cc1cc(O)c2c(-c3ccccc3)cc(=O)oc2c1 | 2.16 |
| CCN(CC)c1ccc2cc(C(N)=O)c(=O)oc2c1 | -0.0435 |
| Cc1ccc(/C=N\NC(=O)c2cc([N+](=O)[O-])cc([N+](=O)[O-])c2)o1 | 4.57 (active) |
| O=C(NC1CCCCCC1)c1cccc(N2CCCC2=O)c1 | -0.399 |
| O=C(/C=C/c1ccccc1)c1cc(Br)ccc(=O)c1O | 14 (active) |
| Cc1ccc(C)c(NC(=S)NNC(=O)c2csc(C(C)C)c2)c1 | 12 (active) |
| COc1cccc(Nc2ccc(C(=O)O)cc2[N+](=O)[O-])c1 | 0.594 |
| CCCCSc1nnc(-c2cc3c(C(F)(F)F)nn(C)c3s2)n1C | -0.355 |
| O=C(COc1ccc(Cl)cc1Cl)OCC(=O)N1CCCc2ccccc21 | -0.0629 |
| O=C(CNc1n[nH]c(=O)[nH]c1=O)N/N=C/c1cccnc1 | -0.114 |
| O=C(Nc1ccccc1N1CCCCC1)c1ccco1 | -0.657 |
| O=C(Cc1cccs1)NCc1cccnc1 | 0.742 |
| CN1CCN(C(=S)NC(=O)/C=C/c2ccccc2)CC1 | 0.401 |
| O=C(CSc1nnc(-c2ccccc2)n1-c1ccccc1)N1c2ccccc2Sc2ccccc21 | -1.52 |
| CCn1cc(C2=NCCO2)c2ccccc21 | 2.2 |
| Cc1nc(C)c(C(=O)Nc2cccc(Cl)c2)o1 | 0.108 |
| O=C(CCN1C(=O)COc2ccccc21)NCCCN1CCc2ccccc2C1 | 7.6 (active) |
| Oc1ccc2ccccc2c1N=Nc1ccccn1 | 2.19 |
| COc1ccc(-c2nsc3c(SCC(=O)Nc4cc(C)ccc4C)ncnc23)cc1 | 0.00156 |
| Cc1ccc(S(=O)(=O)/N=C(/NC(=S)Nc2ccccc2)c2ccccc2)cc1 | 0.34 |
| O=C(CC12CC3CC(CC(C3)C1)C2)NCC(=O)N1CCCC1 | 0.463 |

| Compound | z-score |
| --- | --- |
| COc1ccc(OC)c(NC(=O)Cn2c(CCC(=O)O)ccc2-c2cccs2)c1 | -0.116 |
| O=c1c2ccccc2nc(-c2ccccc2)n1/N=C/c1ccc([N+](=O)[O-])cc1 | 6.71 (active) |
| CCOc1ccc(N=CC2=C(O)CC(C)(C)CC2=O)cc1 | 0.649 |
| CCOC(=O)c1cnc(SCC(=O)Nc2nc(C)c(C)s2)nc1N | 3.65 (active) |
| O=c1c2c(nc3cc(-c4cccc(Cl)c4)[nH]n13)CCC2 | 0.391 |
| C=CCOc1cccc(/C=N/NC(=O)CN(c2cc(Cl)ccc2OC)S(=O)(=O)c2ccc(C)c([N+](=O)[O-])c2)c1 | -0.0532 |
| CCN(CC)S(=O)(=O)c1ccc(C(=O)NCc2ccc3c(c2)cc(C)n3C)cc1 | -0.388 |
| O=S(=O)(Nc1cccnc1)c1ccc2c(c1)OCCO2 | -0.833 |
| CC(C)C(=O)OCC(=O)Nc1ccc(N=Nc2ccccc2)cc1 | 10.5 (active) |
| CC1CCN(CCCn2c(=S)[nH]c3ccccc3c2=O)CC1 | 0.0115 |
| COC(=O)c1ccc(COC(=O)c2ccc(CS(=O)(=O)c3ccc(C)cc3)cc2)cc1 | -0.331 |
| Cn1c(SCC(=O)Nc2ccccc2)nnc1-c1ccc(NC(=O)CCc2ccccc2)cc1 | -0.164 |
| CC(C)Cn1cnc2sc3c(c2c1=N)CCCC3 | 3.07 (active) |
| CCNC(=S)N/N=C1\C(=O)c2cccc3cccc1c23 | 12.9 (active) |
| CCN(CC)C(=O)CN(c1ccc2c(c1)OCO2)S(C)(=O)=O | 2.51 |
| O=C(NNC(=O)c1sc2cccc(Cl)c2c1Cl)Nc1ccccc1 | -0.00877 |
| Cc1ccc(-n2[nH]c(C)c(C=Nc3ccc(S(=O)(=O)Nc4nccs4)cc3)c2=O)cc1 | -0.363 |
| Cc1c(C(=O)Oc2ccc(F)cc2)sc2ncn(Cc3cccc(F)c3)c(=O)c12 | -0.113 |
| Nc1nnnn1/N=C/c1ccc(N2CCCCC2)c([N+](=O)[O-])c1 | 1.18 |
| CC1CC(C)CN(CCCn2c(=S)[nH]c3ccccc3c2=O)C1 (centres undefined) | 14.4 (active) |
| Cc1csc(N(C(=O)c2cccc(S(=O)(=O)N3CCCC3)c2)c2ccccc2)n1 | -0.475 |
| CCC(C)NC(=O)c1ccc(CSCc2cccc(F)c2)o1 (centres undefined) | -0.863 |
| CCOc1ccccc1-c1nc(-c2ccncc2)no1 | 0.0712 |

| Compound | z-score |
| --- | --- |
| O=C(Nc1ncc2c(n1)-c1ccccc1CC2)c1cccc(Cl)c1 | -0.891 |
| O=C(c1ccc(CS(=O)(=O)c2ccc(Br)cc2)o1)N1CCN(c2ccccn2)CC1 | -0.169 |
| COc1ccc(-c2nnn(CCc3nn[nH]n3)n2)cc1 | -0.103 |
| Cc1cccc(-c2n[nH]c(=S)n2/N=C/c2ccc(C)s2)c1 | 0.7 |
| O=C(CCn1c(=S)[nH]c2ccccc2c1=O)NCC1CCCO1 (centres undefined) | -0.275 |
| COc1nnc(-c2ccc(N3CCCCC3)c(NC(=O)C3CCCCC3)c2)c2ccccc12 | -0.3 |
| Cc1nn(C(C)C(=O)O)c(=O)c2c1sc1ccccc12 (centres undefined) | -0.395 |
| O=C(Nn1c(SCc2ccccc2F)nc2ccsc2c1=O)c1ccccc1 | -0.0125 |
| CC(C)CCNC(=O)CO/N=C/c1ccccc1OC(F)F | -0.572 |
| Cc1ccc(NC2=C(CC(=O)O)C(c3ccccc3)N(c3ccc(C)cc3)C2=O)cc1 (centres undefined) | -0.426 |
| COc1ccccc1/C=C/C(=O)NC(=S)N(C)C1CCCCC1 | 4.46 (active) |
| O=C(Nc1ccccc1)c1c(F)c(F)c(F)c(F)c1F | -0.122 |
| CC(C)CC(=O)NC(=S)NNC(=O)c1ccc([N+](=O)[O-])cc1 | 0.187 |
| C(/C=C/C=C/Nc1ccccc1)=Nc1ccccc1 | 16.2 (active) |
| CC(=O)N1CCN=C1SCc1ccccc1 | -0.898 |
| CCOC(=O)C1=C(C)N(C)C(=O)NC1c1ccc(C)s1 (centres undefined) | -0.0391 |
| C=CCc1cccc(/C=N/NC(=O)CCCNc2ccc(C)cc2)c1O | -0.144 |
| Cc1ccc(CN=C2Nc3ccccc3CS2)cc1 | -0.225 |
| O=C(NC(=S)Nc1ccccc1N1CCCCC1)c1ccc(-c2cccc([N+](=O)[O-])c2)o1 | 0.681 |
| CC(=O)Nc1ccc(NC(=O)C(F)(F)F)cc1 | 0.364 |
| O=C(Cn1c(CC(=O)N2CCOCC2)nc2ccccc21)Nc1ccc2c(c1)OC(F)(F)O2 | 1.15 |
| O=C(Nc1ccccc1)N(C1=NCCCCS1)c1cccc2ccccc12 | -0.463 |
